Assay results from the supplement of paper PMC8728848.
The full list was thinned out, with the strongest signals kept by preference.

Assays:
Assay in all cases: glycan array binding signal (z-score within array); higher = stronger binding
Conditions in all cases: glycan notation: IUPAC condensed, linker removed
[1] = biological target: Neu5Ac(a2-3)Gal(b1-3)GlcNAc(b1-3)GalNAc
In short: (§1)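 The Consortium for Functional Glycomics database supplied 3228 glycan arrays, of which those lacking an available protein sequence were dropped. The binding signal, a within-array Z-score, was averaged across arrays of the same protein sequence and across linkers. Negative scores can be read as non-binding.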

[2] = biological target: Neu5Ac(a2-3)Gal(b1-4)GlcNAc(b1-3)Gal(b1-4)GlcNAc(b1-3)Gal(b1-4)GlcNAc
In short: as §1

[3] = biological target: Neu5Ac(a2-3)Gal(b1-4)GlcNAc(b1-6)[Gal(b1-3)]GalNAc
In short: as §1

[4] = biological target: Neu5Ac(a2-3)Gal(b1-4)[Fuc(a1-3)]GlcNAc(b1-3)Gal
In short: as §1

[5] = biological target: Neu5Ac(a2-3)Gal(b1-4)[Fuc(a1-3)]GlcNAc(b1-3)Gal(b1-4)GlcNAc
In short: as §1

[6] = biological target: Neu5Ac(a2-3)Gal(b1-4)[Fuc(a1-3)]GlcNAc(b1-3)GalNAc
In short: as §1

[7] = biological target: Neu5Ac(a2-3)Gal6S(b1-4)[Fuc(a1-3)]GlcNAc
In short: as §1

[8] = biological target: Neu5Ac(a2-6)Gal(b1-4)GlcNAc6S
In short: as §1

[9] = biological target: Neu5Ac(a2-8)Neu5Ac(a2-3)[GalNAc(b1-4)]Gal(b1-4)Glc
In short: as §1

[10] = biological target: Neu5Ac(a2-8)Neu5Ac(a2-8)Neu5Ac(a2-3)[GalNAc(b1-4)]Gal(b1-4)Glc
In short: as §1

B1: RetS (Pseudomonas aeruginosa), Q9HUV7 (protein)
chain: MVRLRIAIGLLVSFLLLLLGPMSPAVADDAGVSSVPLQTTATTPSANQNWRLLRDESAQLRIADVLQRKEQFRPLAKRSFIFPASPQAVWLQVQLPAQKVPSWLWIFAPRVQYLDYYLVQDGQLVRDQHTGESRPFQERPLPSRSYLFSLPVDGKPMTLYVRMTSNHPLMAWFDQIDEAGLVGLEKPAYAFGMLLGGMLLLLMYNLIRFAYSRSASSLWLAAVHAALAVCAAANLGLVAFWLPGLKFNQSLTADLGALGAAVSLLWFACSFFRGTAESRLNRLLQGEALLILAVGAIIAFTQQLWFSWLIYLLVILSSLSVPLIAAWHWYRGYQPARLIVAGMIVFNAGFMVFLPVLFGTKQLDPGWLVLGVFSFATLAGLVLSVSLTERQRLIQQLNLQQRTSEAAHTAELQTKAEFLAKISHEIRTPMNGVLGMTELLLGTPLSAKQRDYVQTIHSAGNELLTLINEILDISKLESGQIELDEVQFDLNALIEDCLDIFRVKAEQQRIELISFTQPQVPRVIGGDPTRLRQVVLSLLDNAFKQTEEGEILLVVALDDQGETPRLRIAVQDSGHPFDAKEREALLTAELHSGDFLSASKLGSHLGLIIARQLVRLMGGEFGIQSGSSQGTTLSLTLPLDPQQLENPTADLDGPLQGARLLVVDDNETCRKVLVQQCSGWGLNVSAVSSGKEALAQLRTKAHLREYFDVVLLDQDMPGMTGMQLAAKIKEDPNLNHDILLIMLTGISNAPSKIIARNAGIKRILAKPVAGYTLKATLADELAQRGVSGVTNYLQPAKEAQAPSLPSDFRILVAEDNSISTKVIRGMLNKLNLQPDTASNGQEALSAMKATQYDLVLMDCEMPVLDGFSATEQLRAWEAHEQRPHTPVVALTAHILSEHKERARLVGMDGHMAKPVELSQLRELIAYWVGERDRRRQGDALPS
glycan array binding signal (z-score) [1]: -0.17
glycan array binding signal (z-score) [2]: 0.517
glycan array binding signal (z-score) [3]: -0.343
glycan array binding signal (z-score) [4]: -0.075
glycan array binding signal (z-score) [5]: 1.76
glycan array binding signal (z-score) [6]: 3.56
glycan array binding signal (z-score) [7]: -0.246
glycan array binding signal (z-score) [8]: 0.369
glycan array binding signal (z-score) [9]: 0.67
glycan array binding signal (z-score) [10]: 0.181
